Screens from PubChem BioAssay.
This is a sample that favours compounds with a hit; in the whole collection about 2.9% have one here.
ABCB6 inh 2: ABCB6 transporter inhibitors, primary screen, K562-ABCB6 cells, flow cytometry, MLPCN library | ATP-binding cassette sub-family B member 6 (Homo sapiens), Q9NP58 | hit rate 0.19% among 360,000 | K562-ABCB6 porphyrin accumulation, 1 h; stronger effect = lower value | fluorescence ratio to DMSO, % at 10 µM;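 active = fluorescence ratio to DMSO below 75%, the collection mean minus 3 SD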;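 also: signal is porphyrin accumulated inside mitochondria; lower ratio means ABCB6 inhibition with less porphyrin fluorescence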
Target sequence (Q9NP58 whole entry, looked up): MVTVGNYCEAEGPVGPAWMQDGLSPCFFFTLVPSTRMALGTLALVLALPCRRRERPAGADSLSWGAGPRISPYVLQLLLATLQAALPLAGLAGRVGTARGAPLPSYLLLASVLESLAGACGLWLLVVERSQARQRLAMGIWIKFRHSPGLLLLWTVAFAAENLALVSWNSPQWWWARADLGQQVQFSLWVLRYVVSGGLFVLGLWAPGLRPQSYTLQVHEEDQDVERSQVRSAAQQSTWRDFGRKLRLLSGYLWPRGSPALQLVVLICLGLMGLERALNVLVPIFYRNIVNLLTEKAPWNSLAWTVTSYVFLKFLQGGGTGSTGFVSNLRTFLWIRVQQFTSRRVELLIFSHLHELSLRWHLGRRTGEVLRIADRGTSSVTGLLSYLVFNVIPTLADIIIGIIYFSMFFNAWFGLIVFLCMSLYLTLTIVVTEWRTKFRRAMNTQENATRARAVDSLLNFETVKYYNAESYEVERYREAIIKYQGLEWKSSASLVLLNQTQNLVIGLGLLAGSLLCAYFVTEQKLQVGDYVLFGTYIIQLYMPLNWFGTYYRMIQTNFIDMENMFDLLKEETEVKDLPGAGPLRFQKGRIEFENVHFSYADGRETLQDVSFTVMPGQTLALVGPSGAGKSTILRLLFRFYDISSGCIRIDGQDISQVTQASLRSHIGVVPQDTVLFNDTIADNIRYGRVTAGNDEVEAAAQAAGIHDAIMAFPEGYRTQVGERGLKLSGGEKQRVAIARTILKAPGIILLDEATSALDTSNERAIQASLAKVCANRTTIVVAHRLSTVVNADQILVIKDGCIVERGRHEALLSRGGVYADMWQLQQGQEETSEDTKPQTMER
MEKK2 WT-MEK5: modulators of MEK5 binding to wildtype MEKK2, primary screen, biochemical, multiplex bead flow cytometry, Alexa488-MEK5; hit rate 1.1% among 290,000; AID 1531, 2009; binding response (% of control), % at 10 µM; Alexa488-MEK5 binding to MEKK2 WT; actives lie on both sides; in the data active = binding response below about 67% or above about 130%
CRFR2-BP antag: antagonists of CRF-BP/CRF-R2 complex, primary screen, cell-based, HEK293, calcium dye fluorescence, uHTS | inhibition, % at 11.8 µM | CRF-induced calcium fluorescence | hit rate 0.59% among 350,000;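 active = inhibition of the ligand-induced calcium signal above about 50% at the single tested concentration, limit read from the data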
MEKK2 mut-MEK5: MEK5 binding signal on mutant MEKK2 PB1, primary screen, biochemical, multiplex bead flow cytometry, Alexa488-MEK5. Alexa488-MEK5 binding to MEKK2 mutant. percent response, % at 10 µM. AID 1530, 2009. hit rate 0.35% among 290,000; in the data active = percent response above about 24%, passing the limit was not always enough
MEKK3 PB1 HTS: modulators of MEKK3-MEK5 PB1 binding, primary screen, biochemical, wildtype MEKK3, multiplex bead flow cytometry, Alexa488-MEK5; Mitogen-activated protein kinase kinase kinase 3 (Homo sapiens), Q99759; bead-based flow cytometry, Alexa488-MEK5 binding to MEKK3; actives lie on both sides; 0 = blocked by unlabeled MEK5, 100 = vehicle; binding response (% of control), % at 10 µM; hit rate 1.4% among 290,000; AID 1529, 2009;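 active = binding response more than 3 SD above or below the average of its plate-row segment, actives on both sides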;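 also: Alexa488 bead fluorescence after subtracting the streptavidin-only scavenger bead signal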
CRFR2-BP ag: agonists of CRF-BP/CRF-R2 complex, primary screen, cell-based, HEK293, calcium dye fluorescence, uHTS | AID 588473, 2011 | calcium dye fluorescence (FLIPR); percent of saturating CRF peptide response | activation, % at 13.2 µM | CRF-binding protein / CRF receptor 2 complex (human) | hit rate 0.46% among 350,000;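 active = activation of at least 50%, plus an integration ratio under a set limit after plate pattern correction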
MEKK2wt confirm: modulators of MEK5 binding to wildtype MEKK2, confirmation, biochemical, single concentration, multiplex bead flow cytometry; hit rate 2.4% among 5,900; binding response (% of control), % at 10 µM; Alexa488-MEK5 binding to MEKK2 WT; actives lie on both sides; shares compounds with MEKK3 PB1 HTS; in the data active = binding response below about 16% or above about 210%; inactive = in between
MEKK2mut-MEK5: mutant MEKK2 PB1-MEK5 binding signal retest – biochemical, single concentration, multiplex bead flow cytometry, confirmation. Alexa488-MEK5 binding to MEKK2 mutant. AID 1893, 2009. hit rate 2% among 5,900. percent response, % at 10 µM. shares compounds with MEKK3 PB1 HTS; in the data active = percent response mostly above about 71%, no sharp cut-off; inactive = mostly below about 38%;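 also: higher means compound restores mutant binding toward wildtype level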
MEKK3 confirm: MEKK3 wild-type PB1 binding to MEK5, inhibitors, confirmation, biochemical, bead multiplex flow cytometry, single concentration, wildtype; shares compounds with MEKK3 PB1 HTS; binding response (% of control), % at 10 µM; hit rate 1.8% among 5,900; Alexa488-MEK5 binding to MEKK3; stronger effect = lower value; AID 1894, 2009;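 active = binding response below 72% of control, or above a set upper limit, though filed actives all read lower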
Large screens that a line does not name were inactive (follow-up assays come after a bar, where shown); [ ] = remark or other dose.

Cc1ccc(SCc2ccc(C(=O)NCc3ccncc3)cc2)cc1	MEKK3 PB1 HTS 82[inhibitor] | MEKK2wt confirm inactive | MEKK2mut-MEK5 inactive | MEKK3 confirm inactive
O=C(NN1C(=O)c2cc(Br)ccc2NC1c1cc(Br)cc(Br)c1O)c1ccncc1 (stereo not drawn)	MEKK3 PB1 HTS 133.0 | MEKK2wt confirm inactive | MEKK2mut-MEK5 inactive | MEKK3 confirm inactive
Cc1cccc(NC(=S)N(CCCN2CCCC2)Cc2cccn2Cc2ccc(Cl)cc2)c1	MEKK2 WT-MEK5 206, MEKK2 mut-MEK5 65 | MEKK2wt confirm inactive | MEKK2mut-MEK5 inactive | MEKK3 confirm inactive
COc1ccc(C(CCN2CCCC(C)C2)c2c(OC)cc(OC)c3c2OC(=O)CC3c2cc(OC)c(OC)c(OC)c2)cc1 (stereo not drawn)	MEKK2 WT-MEK5 145 | MEKK2wt confirm inactive | MEKK2mut-MEK5 inactive | MEKK3 confirm inactive
C=CCn1cc(CN2CCC(C(=O)Nc3ccc(Oc4cccnc4)cc3)CC2)c(C)n1	none
O=C(Cn1cc(C(=O)c2ccco2)c2ccccc21)NC1CCCC1	none
COc1cccc(C2=CC(c3cccc(OC)c3OC)n3nnnc3N2)c1 (stereo not drawn)	MEKK3 PB1 HTS 80[inhibitor] | MEKK2wt confirm inactive | MEKK2mut-MEK5 inactive | MEKK3 confirm inactive
Cc1ccc(CCN2CCN=C2Nc2ccccc2)cc1	none (no result: MEKK2 WT-MEK5, MEKK2 mut-MEK5, MEKK3 PB1 HTS)
Cc1ccc(S(=O)(=O)Nc2ccc(-c3nc4ccc(C)cc4s3)cc2)cc1	MEKK3 PB1 HTS 151 | MEKK2wt confirm inactive | MEKK2mut-MEK5 inactive | MEKK3 confirm inactive
COc1cccc(NC(=O)N2CCC(NC(=O)c3ccco3)CC2)c1	none
O=C(Nc1nc2ccsc2c(=O)s1)C1CCC1	MEKK3 PB1 HTS 129 | MEKK2wt confirm inactive | MEKK2mut-MEK5 inactive | MEKK3 confirm inactive
Cc1[nH]c2ccccc2c1/C=C/c1nc2ccccc2c(=O)n1-c1cccc([N+](=O)[O-])c1	none
CCOC(=O)c1c(NC(=O)Nc2ccc(F)cc2)sc2c1CCN(C)C2	MEKK2 WT-MEK5 141, MEKK3 PB1 HTS 129 | MEKK2wt confirm inactive | MEKK2mut-MEK5 inactive | MEKK3 confirm inactive
COc1ccc2c(c1)C(=O)N1[C@H]3c4cc(Br)ccc4OC[C@@H]3[C@H](c3ccccc3)[C@]1(C)C(=O)N2	none (no result: MEKK2 WT-MEK5, MEKK2 mut-MEK5, MEKK3 PB1 HTS)
CCCN1Cc2cccc(C(=O)Nc3ccc(C)cc3)c2C1=O	none
COCCNC(=O)c1ccc(CN2CCc3ccccc3C2)cc1	none
Clc1ccc(OCCCNCc2ccccc2)c(Br)c1	MEKK2 WT-MEK5 153 | MEKK2wt confirm inactive | MEKK2mut-MEK5 inactive | MEKK3 confirm inactive
Cc1cccc(C(=O)Nc2ccc3ccccc3c2)c1	none
COc1ccc(C)cc1-n1cnnn1	none
COC(=O)[C@]1(CC(C)C)N[C@H](c2ccc(-c3ccc(F)cc3)cc2)[C@@H]2C(=O)N(C)C(=O)[C@@H]21	none (no result: MEKK2 WT-MEK5, MEKK2 mut-MEK5, MEKK3 PB1 HTS)
COc1ccc(-c2ccnc(-c3ccc(OCCCF)cc3)n2)cc1	none
